PLK1 PBD block: qHTS for Inhibitors of PLK1-PDB (polo-like kinase 1 - polo-box domain): Primary Screen | Serine/threonine-protein kinase PLK1 (Homo sapiens), P53350 | actives 2.8% (n = 360,000) | Potency, µM, hits mostly inhibitors | AID 720504, 2013 | Plk1 PBD binding of FITC phosphopeptide, fluorescence polarization; also: series mostly up to about 57 µM; nearly all actives have a fitted effect of over 65% in size
Rango dissoc inh: qHTS Assay for Inhibitors of RanGTP induced Rango (Ran-regulated importin-beta cargo) - Importin beta complex dissociation; Potency, µM (titrated, usually from 46.1 µM); Biochemical FRET Rango-importin beta, RanGTP-induced dissociation; Snurportin-1 (Homo sapiens) + GTP-binding nuclear protein Ran (Homo sapiens) + Importin …; actives 0.071% (n = 340,000); calls by dose curve; also: nearly all actives have a fitted effect of over 45% in size
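Quantitative HTS using a FRET biosensor: 0.1 uM Rango, 0.25 uM importin beta, 0.6 uM Ran, 2 mM GTP, 0.2 uM RCC1 final, PBS with DTT, Tween-20 and BSA. Post-read taken 45 min after Ran addition.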
KAT2A inh: qHTS Assay for Inhibitors of GCN5L2; GCN5L2 HAT assay, ThioGlo1 CoA-SH fluorescence; actives 0.21% (n = 390,000); AID 504327, 2011; Histone acetyltransferase KAT2A (Homo sapiens), Q92830; Potency, µM (titrated, usually from 58.9 µM), hits mostly inhibitors
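ThioGlo1-coupled HAT assay: 20nM GCN5L2, 70uM acetyl-CoA, 75uM H3(1-25) peptide, pH 7.5. Fluorescence read at 340/540nm at start and after 20 min at room temperature.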
Rango complex inh: qHTS Assay for Inhibitors of Rango (Ran-regulated importin-beta cargo) - Importin beta complex formation. Potency, µM (top dose mostly 92.2 µM). actives 0.031% (n = 340,000). Importin subunit beta-1 (Homo sapiens), Q14974. AID 540263, 2011. Rango CFP/YFP FRET sensor + importin beta, 45 min; calls by dose curve; also: nearly all actives have a fitted effect of over 15% in size
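FRET biosensor (snurportin 1 IBB flanked by EYFP and cerulean), 50 nM, with compound 5 min, then 0.125 microM importin beta in PBS, 1 mM DTT, 0.02% Tween-20, 0.1% BSA. CFP/YFP ratio read after 45 min at room temperature; pre-read flags interference.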
PI5P4K alpha inh: qHTS for Inhibitors of phosphatidylinositol 5-phosphate 4-kinase (PI5P4K); actives 1.2% (n = 330,000); PI5P4Kalpha enzyme, ADP-Glo luminescence, 60 min; active compounds read low; max response, %; Phosphatidylinositol 5-phosphate 4-kinase type-2 alpha (Homo sapiens), P48426; active = max response of -50% or lower; inconclusive = between -30% and -50%; inactive = -30% or higher; also: value at the top dose of about 77 µM
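Luminescence from ADP-Glo served as readout of PI5P4Kalpha activity in a qHTS format. Reaction: enzyme, substrate, compound, ATP at 5 microM final, 60 min at RT.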
VDR inh: Inhibitors of the vitamin D receptor (VDR): qHTS; Vitamin D3 receptor (Homo sapiens), P11473; VDR-SRC2-3 peptide fluorescence polarization, 2 h; Potency, µM, actives largely listed as inhibitors; actives 0.93% (n = 400,000); AID 504847, 2011
Target sequence (P11473 whole entry, looked up): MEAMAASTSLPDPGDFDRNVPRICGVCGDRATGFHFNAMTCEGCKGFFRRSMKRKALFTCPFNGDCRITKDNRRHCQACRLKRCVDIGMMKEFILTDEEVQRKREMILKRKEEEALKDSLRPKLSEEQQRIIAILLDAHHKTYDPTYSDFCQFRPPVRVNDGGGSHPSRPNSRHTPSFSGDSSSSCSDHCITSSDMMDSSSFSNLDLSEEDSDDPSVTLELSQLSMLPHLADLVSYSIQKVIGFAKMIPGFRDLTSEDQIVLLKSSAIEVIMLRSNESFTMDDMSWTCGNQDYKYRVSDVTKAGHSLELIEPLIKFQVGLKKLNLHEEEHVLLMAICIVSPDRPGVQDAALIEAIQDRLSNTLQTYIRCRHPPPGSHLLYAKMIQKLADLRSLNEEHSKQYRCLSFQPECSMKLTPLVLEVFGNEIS
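Measured by FP: displacement of SRC2-3 coactivator peptide from VDR by library compounds, following a two-hour ambient incubation.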
Of the large screens only hits and unclear results are named; the others gave an inactive call. Sampled rows, rich in hits. Any-hit rate of the full collection: about 3.6%. Unless noted, calls follow the shape of the dose curve; as a rule, active = well fitted curve in the direction sought with a large enough effect; inconclusive = small, poorly fitted or top-dose-only effect, or another doubt; inactive = no such curve, though single readings can be large; an effect the other way counts as inactive or inconclusive.

CC(=O)NNC(=O)c1sc(=S)n2c1[nH]c(=O)c1sccc12	PLK1 PBD block 21µM, Rango dissoc inh inconclusive, Rango complex inh inconclusive
COc1ccccc1NC(=O)C1=C(C)Nc2c(C(=O)Nc3ccc(C)cc3)cnn2C1c1cccc(OC)c1OC (stereo unspecified)	KAT2A inh inconclusive (no result: PLK1 PBD block, Rango dissoc inh, Rango complex inh, PI5P4K alpha inh)
O=C(Nc1cccc(O)c1)c1ccc2c(c1)C(=O)N(Cc1ccco1)C2=O	KAT2A inh inconclusive
O=C(Nc1ccccc1F)C1CCCN(S(=O)(=O)c2ccccc2)C1 (stereo unspecified)	PLK1 PBD block 3.4µM, PI5P4K alpha inh inconclusive, VDR inh inconclusive
COc1cc(/C=C2\SC(=Nc3ccc(O)cc3)NC2=O)cc(OC)c1O	Rango dissoc inh inconclusive, Rango complex inh inconclusive, PI5P4K alpha inh inconclusive
Cc1ccccc1Nc1oc(-c2ccccc2)nc1-c1cccs1	none (no result: PLK1 PBD block, Rango dissoc inh, KAT2A inh, Rango complex inh, PI5P4K alpha inh)
COC(=O)CCC(=O)OC1(C)C(=O)C2=COC(c3ccc(OC)cc3)=CC2=C(Br)C1=O (stereo unspecified)	PLK1 PBD block 12µM, Rango dissoc inh inconclusive, Rango complex inh inconclusive, PI5P4K alpha inh -79, VDR inh inconclusive
CCCc1cc(=O)[nH]c(SCC(=O)c2c[nH]c3ccccc23)n1	PLK1 PBD block 19µM, VDR inh inconclusive
COc1cc(CN(C(=O)c2ccc(Cl)cc2)C2CCS(=O)(=O)C2)cc(OC)c1OC (stereo unspecified)	none (no result: PLK1 PBD block, Rango dissoc inh, Rango complex inh, PI5P4K alpha inh)
COc1ccc(OC(=O)c2ccc3nsnc3c2)cc1	none
CC(C)=CCOc1ccc(/C=C/C(=O)c2ccc(OCC=C(C)C)cc2OCC(=O)O)cc1	KAT2A inh 10µM, VDR inh 10µM (no result: PLK1 PBD block, Rango dissoc inh, Rango complex inh, PI5P4K alpha inh)
CN(C)c1ccc(CNC(=O)c2cc3ccccn3n2)cc1	none (no result: PLK1 PBD block, Rango dissoc inh, Rango complex inh, PI5P4K alpha inh)
Cc1cc(=O)n2nc(N3CCC(C(=O)Nc4ccc(C(C)C)cc4)CC3)sc2n1	none (no result: PLK1 PBD block, Rango dissoc inh, Rango complex inh, PI5P4K alpha inh)
CCN1C(=NCCCOC(C)C)N[C@@H](CCc2ccccc2)[C@H](C(=O)NCCCOC(C)C)[C@H]1C	PLK1 PBD block 24µM, Rango dissoc inh inconclusive, Rango complex inh inconclusive
CCN(CC)c1ccc(N=Cc2ccccc2[N+](=O)[O-])cc1	VDR inh inconclusive
CSC1=NSC2=NC(=O)/C(=C/c3coc4ccccc4c3=O)C(=N)N12	PLK1 PBD block 21.2µM, Rango dissoc inh inconclusive, Rango complex inh inconclusive, PI5P4K alpha inh -60.9, VDR inh 50.1µM
C=CCN=C1S/C(=C/c2cccc([N+](=O)[O-])c2)C(=O)N1CC=C	none
Cc1nc2ccc(NC(=O)c3ccc4ccccc4n3)cc2s1	none
S=c1nc(C2CC2)[nH]c2ccccc12	PLK1 PBD block 24µM, PI5P4K alpha inh inconclusive, VDR inh inconclusive
Cc1ccccc1NC(=O)c1ccc2c(c1)C(=O)N(CC(C)C)C2=O	none
Cc1cccc(NC(=O)C2CCN(S(=O)(=O)c3ccc4c(c3)NC(=O)CO4)CC2)c1	none
CN=C(c1ccco1)n1c(=S)nc(-c2ccco2)n(C)c1=S	PLK1 PBD block 19µM, PI5P4K alpha inh -68, VDR inh inconclusive
CCc1nnc(N/N=C/c2ccc(O)c(OC)c2)n1N	VDR inh inconclusive
CCCOc1ccc(N2C(=O)CC(N(Cc3ccco3)C(=O)CC)C2=O)cc1 (stereo unspecified)	none
N#CC1=C(N)Oc2cc(O)c(Cl)cc2C1c1ccccc1F (stereo unspecified)	Rango dissoc inh inconclusive, Rango complex inh inconclusive, PI5P4K alpha inh -64
N#Cc1c(NC(=O)CSc2nc(-c3ccco3)cc(C(F)(F)F)n2)sc2c1CCCC2	PLK1 PBD block 21µM
N#CC1=C(N)Oc2cc(O)c(Cl)cc2C1c1cccnc1 (stereo unspecified)	Rango dissoc inh inconclusive, Rango complex inh inconclusive, PI5P4K alpha inh -52
O=C(CSc1ccc(Cl)cc1)c1ccco1	PLK1 PBD block 9.5µM, VDR inh inconclusive (no result: PI5P4K alpha inh)
O=C(O)Cn1cc(/C=C2/SC(=O)N(CC(=O)N3CCCCCC3)C2=O)c2ccccc21	PLK1 PBD block 26.7µM, Rango dissoc inh inconclusive, Rango complex inh inconclusive, VDR inh inconclusive
O=C(Nc1ccc(Cl)cc1C(=O)O)c1ccc2c(c1)C(=O)N(Cc1ccco1)C2=O	PLK1 PBD block 27µM, PI5P4K alpha inh -75, VDR inh inconclusive
COc1cc(=O)[nH]c(SCC(=O)Nc2nc3c(s2)CCCC3)n1	PLK1 PBD block 11.9µM, VDR inh inconclusive
Cc1ccc(Cn2c(=O)n(-c3cc(C)cc(C)c3)c(=O)c3oc4ccccc4c32)cc1	none (no result: PLK1 PBD block, Rango dissoc inh, Rango complex inh, PI5P4K alpha inh)
CCOc1cc(C=O)cc(Br)c1OCC(N)=O	none
COc1ccc(CNC(=O)c2cccn2-c2nnc(N3CCCC3)s2)c(OC)c1	none (no result: PLK1 PBD block, Rango dissoc inh, Rango complex inh, PI5P4K alpha inh)
O=C(CC(NS(=O)(=O)c1ccc(Cl)cc1)c1ccco1)NCc1ccco1 (stereo unspecified)	PLK1 PBD block 30µM
Cc1cccc(C(=O)N2CCNC(=O)C2CC(=O)Nc2ccc(F)cc2)c1 (stereo unspecified)	none (no result: PLK1 PBD block, Rango dissoc inh, Rango complex inh, PI5P4K alpha inh)
O=C(O)c1cc(=O)c2c(Cl)cc(Cl)cc2[nH]1	PI5P4K alpha inh -58.9
CCCS(=O)(=O)N1CCC(C(=O)NCCOC)CC1	none (no result: PLK1 PBD block, Rango dissoc inh, Rango complex inh, PI5P4K alpha inh)
O=C(Cn1c(-c2cccs2)cc2ccccc21)N1CCN(c2ccc(F)cc2)CC1	none (no result: PLK1 PBD block, Rango dissoc inh, Rango complex inh, PI5P4K alpha inh)
COc1ccc(N2CCN(C(=O)CCS(=O)(=O)c3ccc4c(c3)NC(=O)CO4)CC2)cc1	PLK1 PBD block 24µM
Cc1ccc(C(C)NC(=O)/C(C#N)=C\c2c(C)[nH]c3ccccc23)cc1 (stereo unspecified)	PLK1 PBD block 24µM, VDR inh inconclusive (no result: PI5P4K alpha inh)
COc1cccc(NC(=O)C2CCN(S(=O)(=O)c3ccc4c(c3)NC(=O)CO4)CC2)c1	PLK1 PBD block 21µM, KAT2A inh inconclusive, VDR inh inconclusive
CNc1ccc(Br)cc(C(=O)/C=C/c2ccc(OC)cc2OC)c1=O	PLK1 PBD block inconclusive, Rango dissoc inh inconclusive, Rango complex inh inconclusive, PI5P4K alpha inh inconclusive, VDR inh inconclusive
CCOC(=O)C(CC)Sc1ccc2nnc(-c3cccnc3)n2n1 (stereo unspecified)	none
CCc1ccc(CNC(=O)c2ccc3c(c2)nc2n3CCOC2)cc1	none (no result: PLK1 PBD block, Rango dissoc inh, Rango complex inh, PI5P4K alpha inh)
COc1ccc(/C=N/Nc2nncn2N)cc1Br	VDR inh 22µM
